# According to PubChem BioAssay:
# The source made the active and inactive calls. Unless noted, the rule behind the calls is not given here.
# How the values were obtained:
# [1] = test system: Wnt5a (protein binding on small-molecule microarray); assay: Wnt5a binders on small-molecule microarray, primary screen, biophysical, 635/667 nm fluorescence (AID 1142); details: 635 nm fluorescence, higher = more signal;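 note: fluorescence read at 667 nm with signal to noise per printed feature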
# [2] = cell viability in Huh7 cells, primary screen, cytotoxicity control for HCV replication inhibitor project, CellTiter-Glo luminescence, basal, 48 h (AID 1143); details: Huh7 HCV replicon, higher = more signal, called active from +8 up or from −8 down;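 note: Huh7 hepatoma cells carrying a hepatitis C replication reporter with no stimulus; test concentration not given here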
# [3] = P. aeruginosa biofilm formation inhibitors, primary screen, PAO1 strain, BacTiter-Glo luminescence, LB-PBS (AID 1144); details: 12 h, higher = more signal
# [4] = CREB reporter modulators without forskolin, primary screen, cell-based, PC12, CRE-LacZ reporter, unstimulated (AID 1145); details: no forskolin, luminescence, 4.5 h, higher = more signal, called active from +8 up or from −8 down
# [5] = CREB reporter modulators under forskolin, primary screen, cell-based, PC12, CRE-LacZ reporter, forskolin-stimulated (AID 1146); details: luminescence, 4.5 h, higher = more signal, called active from +8 up or from −8 down;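 note: PC12 cells with 6xCRE LacZ reporter stimulated by forskolin 10 µM; beta-galactosidase reporter signal reflecting CREB driven transcription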
# [6] = biological target: Streptavidin (Streptomyces avidinii) (UniProt P22629); assay: streptavidin binders on small-molecule microarray, primary screen, artefact control for SMM compound annotation, biophysical, 635/667 nm fluorescence (AID 1147); details: streptavidin binding, higher = more signal;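 note: signal reflects streptavidin binding to arrayed compounds as a control protein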
# [7] = small-molecule binders of probe aInhba, primary screen, biochemical, small-molecule microarray, 635/667 nm fluorescence (AID 1148); details: higher = more signal;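 note: score merges 667nm spot fluorescence with signal-to-noise for antibody binding to printed compounds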
# [8] = biological target: Torsin-1A (Homo sapiens) (UniProt O14656); assay: torsin A binders from cell lysate, primary screen, small-molecule microarray, wild-type, 635/667 nm (AID 1149); details: COS7 hTOR1A-WT lysate, 635 nm fluorescence, higher = more signal
# [9] = biological target: Torsin-1A (Homo sapiens) (UniProt O14656); assay: small-molecule binders of mutant TOR1A in lysate, primary screen, cell lysate, small-molecule microarray, COS7 lysate, 635/667 nm fluorescence (AID 1150); details: COS7 hTOR1A mutant lysate, 635 nm fluorescence, higher = more signal;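 note: score pools 667 nm emission and signal to noise measuring lysate protein binding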
# [10] = test system: Sonic hedgehog protein (Shh); assay: small-molecule binders of Shh protein, primary screen, biochemical, small-molecule microarray, 635/667 nm fluorescence (AID 1151); details: small-molecule microarray binding, 635 nm fluorescence; higher = more signal;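 note: Shh protein binding to compounds spotted on small-molecule microarray slides; score combines spot fluorescence intensity with signal-to-noise across triplicate slides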
# Torsin-1A (Homo sapiens), sequence (O14656 whole entry, looked up): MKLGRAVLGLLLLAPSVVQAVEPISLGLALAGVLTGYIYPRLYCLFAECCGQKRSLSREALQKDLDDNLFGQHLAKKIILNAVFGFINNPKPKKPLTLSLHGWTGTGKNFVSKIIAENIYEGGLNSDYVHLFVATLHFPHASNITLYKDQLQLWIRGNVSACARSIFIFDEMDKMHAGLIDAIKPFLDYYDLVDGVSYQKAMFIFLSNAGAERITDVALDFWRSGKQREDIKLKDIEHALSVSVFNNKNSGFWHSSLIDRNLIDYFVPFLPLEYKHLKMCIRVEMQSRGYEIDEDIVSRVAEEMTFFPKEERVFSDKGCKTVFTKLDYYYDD
# Streptavidin (Streptomyces avidinii), sequence (P22629 whole entry, looked up): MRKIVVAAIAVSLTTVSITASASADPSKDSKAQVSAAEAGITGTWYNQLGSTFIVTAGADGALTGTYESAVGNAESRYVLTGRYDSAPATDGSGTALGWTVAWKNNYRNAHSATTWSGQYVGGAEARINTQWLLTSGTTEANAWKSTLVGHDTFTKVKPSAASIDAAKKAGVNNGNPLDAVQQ
SMILES,composite z-score [1],z-score [2],z-score [3],z-score [4],z-score [5],composite z-score [6],composite z-score [7],composite z-score [8],composite z-score [9],composite z-score [10]
O=C1C2C=CC(C(O)COCc3ccccc3)N(Nc3ccc([N+](=O)[O-])cc3)C2C(=O)N1c1ccccc1 (stereo not given),0.43,-3 (inactive),-1.83 (inactive),-0.275 (inactive),0.788 (inactive),0.464,0.0743,0.272,0.165,0.57
O=C(NC1CC1)[C@@H]1c2ccccc2C(=O)N(Cc2cc(F)cc(C(F)(F)F)c2)[C@H]1c1ccc(CO)cc1,0.518,-0.335 (inactive),-0.435 (inactive),0.001 (inactive),0.162 (inactive),-0.685,-0.0468,0.517,0.543,-0.296
COC(=O)[C@]1(CCC(=O)OC(C)(C)C)N=C(c2ccc(OCCCO)cc2)O[C@@H]1c1ccccc1,-0.102,-4.76 (inactive),0.314 (inactive),2.39 (inactive),-0.0673 (inactive),-0.98,0.154,-0.927,-0.343,0.169
O=C1O[C@@H](c2ccccc2)[C@@H](c2ccccc2)N2[C@@H](c3ccccc3OCCO)[C@]3(C(=O)Nc4ccccc43)[C@@H](C(=O)O)[C@H]12,0.205,-0.99 (inactive),-0.0695 (inactive),0.568 (inactive),2.62 (inactive),1.38,-0.103,0.332,1.14,0.0546
COC(=O)c1c2oc(c1C(=O)OC)C(=O)NC1(CCCCC1)c1cn(nn1)C[C@H](Cc1ccccc1)NC(=O)N[C@H](CO)CC2,-0.151,-0.275 (inactive),-0.926 (inactive),3.49 (inactive),-0.696 (inactive),1.05,-0.05,-0.299,0.113,1.32
COc1ccc([Si](C)(C)[C@@H]2[C@@H](CC(=O)N3CCC[C@H]3CO)O[C@]3(C(=O)N(Cc4cccc(I)c4)c4ccccc43)[C@H]2C)cc1,0.557,-4.27 (inactive),0.452 (inactive),0.12 (inactive),-0.845 (inactive),0.168,-0.0582,1.36,0.789,2.14
CC(c1ccccc1)C(O)C1C=CC2C(=O)N(c3ccccc3)C(=O)C2N1Nc1ccccc1 (stereo not given),0.821,-3.13 (inactive),-0.626 (inactive),0.246 (inactive),0.379 (inactive),1.67,0.0906,0.524,1.07,0.843
CS(=O)(=O)CCOC(=O)C1=CC(CCCO)=CC(C2CC2)N(Cc2cc3c(cc2Br)OCO3)C=C1C(=O)OCCS(C)(=O)=O (stereo not given),0.0339,-0.737 (inactive),-0.453 (inactive),-0.0424 (inactive),0.926 (inactive),0.635,-0.0695,0.913,1.03,0.358
CN1C(=O)C2C=CC(C(O)c3ccc(F)cc3)N(N(c3ccccc3)c3ccccc3)C2C1=O (stereo not given),-0.0512,0.319 (inactive),-0.0417 (inactive),-0.708 (inactive),0.677 (inactive),0.453,0.0047,-0.182,0.361,-0.647
C=CCNC(=O)[C@@H]1[C@H]2C(=O)O[C@H](c3ccccc3)[C@H](c3ccccc3)N2[C@H](c2ccc(OCCO)cc2)[C@@]12C(=O)N(C(=O)OCCOC)c1ccc(C#CCNC(N)=O)cc12,0.372,-1.1 (inactive),0.388 (inactive),0.505 (inactive),-0.419 (inactive),0.348,0.115,0.609,0.733,1.56
CS(=O)(=O)CCOC(=O)C1=CC(CCCO)=CC(c2ccc(CN3CCCC3)cc2)N(Cc2cccc(OC(F)(F)F)c2)C=C1C(=O)OCCS(C)(=O)=O (stereo not given),0.531,-1.42 (inactive),4.41 (inactive),4.56 (inactive),-0.0478 (inactive),0.812,0.259,0.907,1.33,0.798
CCCCCCc1nc(-c2ccc(-c3ccc(Cl)c(Cl)c3)o2)cc2c1[Si](C(C)C)(C(C)C)O[C@H]2c1ccccc1,-0.355,-0.731 (inactive),-0.206 (inactive),-0.113 (inactive),0.497 (inactive),-0.711,-0.0719,-0.512,0.978,-0.434
COc1cc2c(cc1O)C(c1cccs1)N(Cc1ccc([N+](=O)[O-])o1)CC2 (stereo not given),0.207,-1.37 (inactive),-0.371 (inactive),0.209 (inactive),-0.543 (inactive),1.32,0.167,0.426,-0.155,-0.951
O=C1NC(=O)C2C1C=CC(C(O)c1ccc(I)cc1)N2Nc1ccc(Cl)cc1Cl (stereo not given),0.372,-1.58 (inactive),-1.74 (inactive),1.77 (inactive),-0.299 (inactive),1.34,0.337,0.0137,0.303,-0.366
C=CCN(Cc1ccccc1)C(=O)C(c1cccs1)N(C(=O)/C=C\C(=O)O)c1ccc(CCOCCO)cc1 (stereo not given),-0.913,-0.0564 (inactive),-1.75 (inactive),-0.0737 (inactive),-0.771 (inactive),-1.82,-0.133,-2.08,-2.48,-0.595
CCOC(=O)C[C@H]1[C@H](OC(=O)c2cc3ccccc3oc2=O)[C@@H](NC(=O)CC(C)C)c2cc(OCCCO)ccc2N1C(=O)c1ccccc1,0.175,-3.29 (inactive),1.25 (inactive),10.4 (active),-1.37 (inactive),0.131,-0.0986,0.272,0.205,0.595
COCC(=C=CC[C@H](O)c1cccc(OCCO)c1)C[C@H](O)c1cc(Cl)cc(Cl)c1O,0.556,-0.465 (inactive),-0.494 (inactive),10 (active),0.32 (inactive),-0.128,0.0104,1.06,0.878,1.77
COc1ccc(C(O)C2C=CC3C(=O)N(C)C(=O)C3N2N(c2ccccc2)c2ccccc2)c2ccccc12 (stereo not given),0.151,0.497 (inactive),-0.347 (inactive),0.246 (inactive),1.1 (inactive),0.797,0.0342,0.415,0.526,1.11
CN1CCC(CCCO)=CC1c1cccs1 (stereo not given),-0.142,0.504 (inactive),0.519 (inactive),-0.145 (inactive),1.84 (inactive),-0.131,-0.128,-0.214,-0.122,0.834
C=CC[C@@]1(C(=O)N2CCCCC2)N=C(c2ccc(OCCCO)cc2)O[C@@H]1c1ccccc1CN=[N+]=[N-],0.381,-4.96 (inactive),-0.703 (inactive),3.77 (inactive),0.51 (inactive),1.77,0.233,0.342,0.711,0.466
O=C(O)[C@@]1(CCS(=O)(=O)c2ccccc2)N=C(c2ccc(OCCCO)cc2)O[C@H]1c1ccccc1,-0.111,-0.798 (inactive),0.0288 (inactive),-0.23 (inactive),-0.324 (inactive),1.34,0.102,1.43,1.79,-0.338
